Where “and” joins values, the source holds several entries; their conditions need not be identical. Equal values may be shown once. A number with no mark means an inactive call. Inconclusive results are not listed. Where a structure was tested more than once in an assay, its records may differ in their call. Calls of active or inactive are those of the source. Unless noted, calls follow the shape of the dose curve; as a rule, active = well fitted curve in the direction sought with a large enough effect; inconclusive = small, poorly fitted or top-dose-only effect, or another doubt; inactive = no such curve, though single readings can be large; an effect the other way counts as inactive or inconclusive.
tested on: not listed separately; assay: qHTS assay for small molecule antagonists of the retinoid-related orphan receptor gamma (ROR-gamma) signaling pathway - cell viability counter screen (AID 720652; active = well fitted curve in the direction sought with a large enough effect in the repeat runs; an effect the other way counts as inactive or inconclusive;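 also: compound exposure lasted 16 hr before ATP read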; also: potency is read from the fitted curve at half-maximal effect); details: RORgamma reporter cell line viability counter screen; series mostly up to 92.2 µM
Summary of the method: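 Steps: seed CHO cells bearing TET-inducible ROR and ROR response element-luciferase; rest 5 hr at 37 C; add compound, then doxycycline; incubate 16 hr; add CellTiter-Glo and read luminescence as ATP-based viability.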

SMILES | Potency
CC(COc1ccccc1)N(CCCl)Cc1ccccc1 (stereo not drawn) | 42.2 µM (active)
N[C@@H](Cc1ccc(N(CCCl)CCCl)cc1)C(=O)O | 21.1 µM (active)
Oc1ccccc1-c1ccccc1 | inactive
Oc1ccc(Cl)cc1Cc1ccccc1 | inactive
Oc1cccc2cccnc12 | inactive
CC(=O)Oc1ccccc1C(=O)Nc1ncc([N+](=O)[O-])s1 | 5.96 µM (active)
CCOP(=S)(OCC)Oc1cc(C)nc(C(C)C)n1 | inactive
OCCOc1ccccc1 | inactive
c1ccc2c(c1)Nc1ccccc1S2 | inactive

tested on: not listed separately; assay: qHTS assay for small molecule agonists of the antioxidant response element (ARE) signaling pathway measured by Nrf2-dependant transcriptional activity - cell viability counter screen (AID 720653; active = well fitted curve in the direction sought with a large enough effect in the repeat runs; an effect the other way counts as inactive or inconclusive; also: potency is read from the fitted curve at half-maximal effect; as to max response: % is scaled to controls: 0 for no effect and ±100 for the full control effect); details: ARE-bla HepG2 viability, CellTiter-Glo ATP luminescence, 16 h; max response: active compounds read low
Summary of the method: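 Cytotoxicity counter screen: intracellular ATP quantified by CellTiter-Glo luminescence in the same ARE-bla HepG2 plates, after 16 h compound exposure and a 2 h beta-lactamase substrate step.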

SMILES | max response | Potency
CC(COc1ccccc1)N(CCCl)Cc1ccccc1 (stereo not drawn) | -12.5% | 
N[C@@H](Cc1ccc(N(CCCl)CCCl)cc1)C(=O)O | -3.2% and -6.56% | 
Cc1cc(SCc2sc(-c3ccc(C(F)(F)F)c(F)c3)nc2C)ccc1OCC(=O)O | -1.47% | 
CC(C)(C)CC(C)(C)c1ccc(O)cc1 | -9.38% | 
Oc1ccccc1-c1ccccc1 | -12.4% and -2.58% and -3.94% | 251 µM (active)
Oc1ccc(Cl)cc1Cc1ccccc1 | 1.75% and 7.8% | 
Oc1cccc2cccnc12 | -16.3% | 
NC(=Nc1ccccc1)Nc1ccccc1 | 3.18% | 
CN(C)CCC=C1c2ccccc2CCc2ccccc21 | -15% | 
Clc1ccc(COC(Cn2ccnc2)c2ccc(Cl)cc2Cl)cc1 (stereo not drawn) | -7.45% | 
O=c1oc2ccccc2c(O)c1C(CC(O)c1ccc(-c2ccc(Br)cc2)cc1)c1ccccc1 (stereo not drawn) | -8.71% | 
O=c1[nH]c2ccccc2n1C1CCN(CCCC(c2ccc(F)cc2)c2ccc(F)cc2)CC1 |  | 50.1 µM (active)
CCOP(=S)(OCC)Oc1cc(C)nc(C(C)C)n1 | 0.528% and 11.7% | 
Oc1cc(Cl)ccc1Oc1ccc(Cl)cc1Cl | -9.95% | 
OCCOc1ccccc1 | -0.196% and 2.04% and -9.12% | 
C[C@]12C/C(=C/O)C(=O)C[C@@H]1CC[C@@H]1[C@@H]2CC[C@@]2(C)[C@H]1CC[C@]2(C)O | 3.17% and 10.2% | 
c1ccc2c(c1)Nc1ccccc1S2 | -25.7% and -9.49% | 

molecular target: T1, Hexokinase-4 (Homo sapiens) + Glucokinase regulatory protein (Homo sapiens) (UniProt P35557+Q14397); assay: qHTS assay for inhibitors of recombinant human GCK-GKRP interaction: Diaphorase-coupled assay (AID 743205); details: G6PDH/diaphorase resorufin fluorescence; series mostly up to 57.5 µM
Summary of the method: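 Compounds pre-incubated 20 min with substrate, then 10 nM GST-GCK with 10 nM FLAG-GKRP added. GCK activity coupled via G6PDH and diaphorase to resorufin (5 mM glucose, 0.4 mM ATP, 0.15 mM NADP+, pH 7.6), read kinetically over 30 minutes at Ex 525/Em 590 nm.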

T1 sequence (P35557 whole entry, looked up): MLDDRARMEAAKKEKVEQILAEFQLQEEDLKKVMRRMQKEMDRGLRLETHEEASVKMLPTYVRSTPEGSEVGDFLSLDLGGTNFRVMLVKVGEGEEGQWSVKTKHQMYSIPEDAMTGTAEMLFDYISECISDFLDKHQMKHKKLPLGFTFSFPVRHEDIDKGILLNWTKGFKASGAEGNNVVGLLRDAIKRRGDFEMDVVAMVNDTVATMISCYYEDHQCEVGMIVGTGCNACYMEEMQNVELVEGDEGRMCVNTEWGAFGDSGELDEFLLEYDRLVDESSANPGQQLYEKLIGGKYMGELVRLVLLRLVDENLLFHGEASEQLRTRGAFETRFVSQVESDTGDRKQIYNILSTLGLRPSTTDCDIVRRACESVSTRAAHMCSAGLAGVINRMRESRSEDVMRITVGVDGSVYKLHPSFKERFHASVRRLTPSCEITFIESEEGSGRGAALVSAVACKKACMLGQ
T1 sequence (Q14397 whole entry, looked up): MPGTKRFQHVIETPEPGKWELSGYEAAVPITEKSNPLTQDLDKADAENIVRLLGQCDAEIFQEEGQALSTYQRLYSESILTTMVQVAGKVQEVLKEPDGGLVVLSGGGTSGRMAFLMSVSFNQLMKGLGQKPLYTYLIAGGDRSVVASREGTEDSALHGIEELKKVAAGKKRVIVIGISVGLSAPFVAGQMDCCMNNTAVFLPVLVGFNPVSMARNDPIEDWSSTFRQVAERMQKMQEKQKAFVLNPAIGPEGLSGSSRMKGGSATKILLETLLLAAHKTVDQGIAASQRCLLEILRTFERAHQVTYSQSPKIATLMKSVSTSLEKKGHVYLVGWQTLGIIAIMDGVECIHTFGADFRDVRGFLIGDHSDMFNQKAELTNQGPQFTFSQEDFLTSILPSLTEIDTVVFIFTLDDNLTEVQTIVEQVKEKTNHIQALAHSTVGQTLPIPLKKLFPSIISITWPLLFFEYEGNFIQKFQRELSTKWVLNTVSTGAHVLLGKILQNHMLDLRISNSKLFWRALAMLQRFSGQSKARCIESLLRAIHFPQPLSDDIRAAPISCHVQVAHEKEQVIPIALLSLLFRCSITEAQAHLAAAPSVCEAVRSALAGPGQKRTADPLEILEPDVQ

SMILES | outcome
COC[C@H]1OC(=O)c2coc3c2[C@@]1(C)C1=C(C3=O)C2CCC(=O)[C@@]2(C)C[C@H]1OC(C)=O (stereo partly drawn) | inactive
Cc1cccc(C)c1NC(=O)CN1CCCC1=O | inactive
Cc1cccc(C)c1NC1=NCCCS1 | inactive
COc1ccc(Cc2nccc3cc(OC)c(OC)cc23)cc1OC | inactive
O=c1[nH]c2ccccc2n1C1CCN(CCCC(c2ccc(F)cc2)c2ccc(F)cc2)CC1 | inactive
N#CC(C#N)=Cc1ccc(O)c(O)c1 | inactive

molecular target: T1, Hexokinase-4 (Homo sapiens) + Glucokinase regulatory protein (Homo sapiens); assay: qHTS assay for inhibitors of recombinant human GCK-GKRP interaction: ADP-Glo assay (AID 743206); details: ADP-Glo luminescence, 60 min, 0% = vehicle-only wells with enzyme present; series mostly up to 76.9 µM;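 also: plate controls were DMSO plus enzyme for no effect and no enzyme for full effect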
Summary of the method: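 Pin-transferred compounds meet a 15 nM GST-GCK/15 nM FLAG-GKRP/2 uM S6P mix (dispense concentrations). ATP is then added to 0.4 mM final with 5 mM glucose, and the reaction runs 60 min at room temperature. ADP is quantified luminescently.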

SMILES | outcome
COC[C@H]1OC(=O)c2coc3c2[C@@]1(C)C1=C(C3=O)C2CCC(=O)[C@@]2(C)C[C@H]1OC(C)=O (stereo partly drawn) | inactive
Cc1cccc(C)c1NC(=O)CN1CCCC1=O | inactive
Cc1cccc(C)c1NC1=NCCCS1 | inactive
O=c1[nH]c2ccccc2n1C1CCN(CCCC(c2ccc(F)cc2)c2ccc(F)cc2)CC1 | inactive
N#CC(C#N)=Cc1ccc(O)c(O)c1 | inactive
CC[C@@H](CO)NC(=O)[C@@H]1C=C2c3cccc4c3c(cn4C)C[C@H]2N(C)C1 | inactive

molecular target: T1, Hexokinase-4 (Homo sapiens) + Glucokinase regulatory protein (Homo sapiens); assay: qHTS assay for inhibitors of recombinant human GCK-GKRP interaction: HTRF assay (AID 743207); details: recombinant GCK-GKRP HTRF binding, 60 min; series mostly up to 57.5 µM;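 also: 0% = DMSO with GCK present and -100% = DMSO wells lacking GCK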
Summary of the method: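 HTRF binding of 5 nM GST-GCK and 5 nM FLAG-GKRP with 2 uM S6P in pH 7.1 Hepes buffer (MgCl2, KCl, DTT, Tween 20, BSA). Anti-FLAG XL665 and anti-GST donor added, 60 min at room temperature; 665/615 nm read, normalized to with- and without-GCK controls.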

SMILES | outcome
COC[C@H]1OC(=O)c2coc3c2[C@@]1(C)C1=C(C3=O)C2CCC(=O)[C@@]2(C)C[C@H]1OC(C)=O (stereo partly drawn) | inactive
Cc1cccc(C)c1NC(=O)CN1CCCC1=O | inactive
Cc1cccc(C)c1NC1=NCCCS1 | inactive
O=c1[nH]c2ccccc2n1C1CCN(CCCC(c2ccc(F)cc2)c2ccc(F)cc2)CC1 | inactive
N#CC(C#N)=Cc1ccc(O)c(O)c1 | inactive
CC[C@@H](CO)NC(=O)[C@@H]1C=C2c3cccc4c3c(cn4C)C[C@H]2N(C)C1 | inactive

tested on: not listed separately; assay: qHTS Assay for Identifying Gametocytocidal Compounds (AID 743244); also: potency is read from the fitted curve at half-maximal effect;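 as to max response: % is scaled to controls: 0 for no effect and ±100 for the full control effect; actives lower the fluorescent signal which means gametocytes are killed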; details: P. falciparum 3D7 stage III-V gametocytes, alamarBlue, 72 h; max response: active compounds read low
Summary of the method: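 A resazurin-based viability read-out was applied to mature P. falciparum gametocytes: 72 h compound treatment, then 24 h dye incubation, with falling fluorescence signalling gametocytocidal effect.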

SMILES | max response | Potency
COC[C@H]1OC(=O)c2coc3c2[C@@]1(C)C1=C(C3=O)C2CCC(=O)[C@@]2(C)C[C@H]1OC(C)=O (stereo partly drawn) | 9.51% | 
CC(COc1ccccc1)N(CCCl)Cc1ccccc1 (stereo not drawn) | 3.46% | 
Cc1cc(SCc2sc(-c3ccc(C(F)(F)F)c(F)c3)nc2C)ccc1OCC(=O)O | 27.5% | 
CCCCC/C=C\C/C=C\C/C=C\C/C=C\CCCC(=O)NC1CC1 | 45.8% | 
Cc1cccc(C)c1NC(=O)CN1CCCC1=O | 12.6% | 
CC(C)(C)CC(C)(C)c1ccc(O)cc1 | -7.21% and 8.2% | 
Oc1ccc(Cl)cc1Cc1ccccc1 | -3.88% and -14.6% | 
CN1C(=S)CN=C(c2ccccc2)c2cc(Cl)ccc21 | -6.22% | 
Oc1cccc2cccnc12 |  | 11.2 µM (active) and 25.1 µM (active)
CC(=O)Oc1ccccc1C(=O)Nc1ncc([N+](=O)[O-])s1 | 33.5% | 
C[C@H]1O[C@@H](O[C@H]2[C@@H](O)C[C@H](O[C@H]3[C@@H](O)C[C@H](O[C@H]4CC[C@@]5(C)[C@H](CC[C@@H]6[C@@H]5CC[C@]5(C)[C@@H](C7=CC(=O)OC7)CC[C@]65O)C4)O[C@@H]3C)O[C@@H]2C)C[C@H](O)[C@@H]1O | -3.93% | 
CN(C)CCC=C1c2ccccc2CCc2ccccc21 |  | 1.26 µM (active)
Cc1cccc(C)c1NC1=NCCCS1 | 0.533% and 4.4% | 
Cc1ccc(-c2nc3ccc(C)cn3c2CC(=O)N(C)C)cc1 | 7.35% | 
Cc1c(OCC(F)(F)F)ccnc1CS(=O)c1nc2ccccc2[nH]1 (stereo not drawn) | 1.82% | 
O=c1oc2ccccc2c(O)c1C(CC(O)c1ccc(-c2ccc(Br)cc2)cc1)c1ccccc1 (stereo not drawn) | -15.4% | 
COc1ccc(Cc2nccc3cc(OC)c(OC)cc23)cc1OC | 8.87% and -8.15% | 
CCOP(=S)(OCC)Oc1cc(C)nc(C(C)C)n1 | 18.9% | 
N#CC(C#N)=Cc1ccc(O)c(O)c1 | 25.4% | 
N[C@@H]1C[C@H]1c1ccccc1 | 21.9% | 
Cc1cc2c(C(C)C)c(O)c(O)c(C=O)c2c(O)c1-c1c(C)cc2c(C(C)C)c(O)c(O)c(C=O)c2c1O | 0.673% | 
C[C@]12C/C(=C/O)C(=O)C[C@@H]1CC[C@@H]1[C@@H]2CC[C@@]2(C)[C@H]1CC[C@]2(C)O | 18.9% | 
CC[C@@H](CO)NC(=O)[C@@H]1C=C2c3cccc4c3c(cn4C)C[C@H]2N(C)C1 | 1.36% | 

Reference: PubChem BioAssay (NCATS)
